Structures can show the parent of a compound that is named as a salt.

For one assay, the system named is Saccharomyces cerevisiae BY4741 SeMeCo community. Briefly: z-score of subpopulation abundance vs DMSO median, subpopulation auxotrophic for UM; higher = larger share of this subpopulation than in DMSO controls. The following applies: 10 µM; 24 h; SM minimal medium; subpopulation (auxotrophy): UM. Summed up:
(§1)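 A community of Saccharomyces cerevisiae BY4741 was built from four plasmids that each restored one auxotrophy and encoded a distinct fluorescent protein. Pre-grown overnight to OD600 1.0 and diluted to 0.3, it was dispensed at 70 µl into 384-well plates acoustically predosed with library drugs for a final 10 µM, and grown 24 h in minimal SM medium. Cells were then paraformaldehyde-fixed and imaged by automated confocal microscopy. Thresholds and autofluorescence correction came from single-auxotroph fluorescent strains, and each subpopulation's abundance was scored as a z-score relative to the vehicle-well median.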
Regarding `C[N+]1(C)CCC(OC(=O)C(O)(c2ccccc2)C2CCCC2)C1` (centres undefined) [Glycopyrrolate], the “z-score of subpopulation abundance” value came to 1.58. On to `NCC[C@H](O)C(=O)N[C@@H]1C[C@H](N)[C@@H](O[C@H]2O[C@H](CN)[C@@H](O)[C@H](O)[C@H]2O)[C@H](O)[C@H]1O[C@H]1O[C@H](CO)[C@@H](O)[C@H](N)[C@H]1O` [Amikacin disulfate], for which the “z-score of subpopulation abundance” value came to 0.57. Regarding `CN1C2CCCC1CC(NC(=O)c1nn(C)c3ccccc13)C2` (centres undefined) [Granisetron], the “z-score of subpopulation abundance” value is 0.55.

As for `COc1ccc2cc3[n+](cc2c1OC)CCc1cc2c(cc1-3)OCO2` [Berberine Sulfate], the “z-score of subpopulation abundance” value came out at 0.73. For `CS(=O)(=O)Nc1ccc([N+](=O)[O-])cc1Oc1ccccc1` [Nimesulide], the “z-score of subpopulation abundance” value was -0.24. Take `COc1cc(O)c(C(=O)Nc2nc(C(=O)NCCN(C(C)C)C(C)C)cs2)cc1OC` [Acotiamide hydrochloride]: the “z-score of subpopulation abundance” value was 0.4.

As for `C[C@H]1c2cccc(O)c2C(O)=C2C(=O)[C@]3(O)C(O)=C(C(N)=O)C(=O)[C@@H](N(C)C)[C@@H]3[C@@H](O)[C@@H]21` [Doxycycline monohydrate], the “z-score of subpopulation abundance” value was -1.13. Take `COC(=O)C1=C(C)NC(C)=C(C(=O)OC(C)(C)CN(C)CCC(c2ccccc2)c2ccccc2)C1c1cccc([N+](=O)[O-])c1` (centres undefined) [Lercanidipine hydrochloride]: the “z-score of subpopulation abundance” value is -1.34.

On to `CC(c1cc2ccccc2s1)N(O)C(N)=O` (centres undefined) [Zileuton], for which the “z-score of subpopulation abundance” value came to 0.34.

`O=c1ccn(C2CC(O)C(CO)O2)c(=O)[nH]1` (centres undefined) [2-deoxyuridine]: the “z-score of subpopulation abundance” value was -0.82. As for `Nc1nc2[nH]cc(CCc3ccc(C(=O)N[C@@H](CCC(=O)O)C(=O)O)cc3)c2c(=O)[nH]1` [Pemetrexed Disodium Hydrate], the “z-score of subpopulation abundance” value was -7.6.

A further assay has the same test system. Briefly: z-score of subpopulation abundance vs DMSO median, subpopulation auxotrophic for HL; higher = larger share of this subpopulation than in DMSO controls. To be noted: 10 µM; 24 h; SM minimal medium; subpopulation (auxotrophy): HL. In a few lines: as §1
Take `C[C@]12CCC3=C4CCC(=O)C=C4CC[C@H]3[C@@H]1CC[C@@]2(O)CC#N` [Dienogest]: the “z-score of subpopulation abundance” value was found to be 0.26.

As for `C[N+]1(C)CCC(OC(=O)C(O)(c2ccccc2)C2CCCC2)C1` (centres undefined) [Glycopyrrolate], the “z-score of subpopulation abundance” value was -0.5.

`NCC[C@H](O)C(=O)N[C@@H]1C[C@H](N)[C@@H](O[C@H]2O[C@H](CN)[C@@H](O)[C@H](O)[C@H]2O)[C@H](O)[C@H]1O[C@H]1O[C@H](CO)[C@@H](O)[C@H](N)[C@H]1O` [Amikacin disulfate]: the “z-score of subpopulation abundance” value is -0.25. On the same count and under the same terms, next, `CN1C2CCCC1CC(NC(=O)c1nn(C)c3ccccc13)C2` (centres undefined) [Granisetron]: -1.17. Still for that read-out and setting: next, `CCCCCNC(=N)N/N=C/c1c[nH]c2ccc(OC)cc12` [Tegaserod Maleate]: 2.5; `COc1ccc2cc3[n+](cc2c1OC)CCc1cc2c(cc1-3)OCO2` [Berberine Sulfate]: -0.5; `CS(=O)(=O)Nc1ccc([N+](=O)[O-])cc1Oc1ccccc1` [Nimesulide]: 0.8. Consider `COc1cc(O)c(C(=O)Nc2nc(C(=O)NCCN(C(C)C)C(C)C)cs2)cc1OC` [Acotiamide hydrochloride], for which the “z-score of subpopulation abundance” value is -0.16.

For the molecule `C[C@H]1c2cccc(O)c2C(O)=C2C(=O)[C@]3(O)C(O)=C(C(N)=O)C(=O)[C@@H](N(C)C)[C@@H]3[C@@H](O)[C@@H]21` [Doxycycline monohydrate], the “z-score of subpopulation abundance” value was -0.19. Consider `COC(=O)C1=C(C)NC(C)=C(C(=O)OC(C)(C)CN(C)CCC(c2ccccc2)c2ccccc2)C1c1cccc([N+](=O)[O-])c1` (centres undefined) [Lercanidipine hydrochloride], for which the “z-score of subpopulation abundance” value worked out at 1.84. Take `CC(c1cc2ccccc2s1)N(O)C(N)=O` (centres undefined) [Zileuton]: the “z-score of subpopulation abundance” value was -0.17. For `O=c1ccn(C2CC(O)C(CO)O2)c(=O)[nH]1` (centres undefined) [2-deoxyuridine], the “z-score of subpopulation abundance” value was determined as 1.21. `Nc1nc2[nH]cc(CCc3ccc(C(=O)N[C@@H](CCC(=O)O)C(=O)O)cc3)c2c(=O)[nH]1` [Pemetrexed Disodium Hydrate]: the “z-score of subpopulation abundance” value came to 5.03.

(Values after the supplement of paper PMC8975748.)
